# Test results from the supplement of paper PMC8728848.
# Only a selection was taken, and the strongest signals are over-represented in it overall.
# Tests used:
# Experiment in all cases: glycan array binding signal (z-score within array); higher = stronger binding
# Conditions in all cases: glycan notation: IUPAC condensed, linker removed
# [1] = target: Fuc(a1-2)Gal(b1-3)GlcNAc(b1-2)Man(a1-3)[Fuc(a1-2)Gal(b1-3)GlcNAc(b1-2)Man(a1-6)]Man(b1-4)GlcNAc(b1-4)GlcNAc
# Summary of the method: (§1)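 Glycan array data were curated from 3228 arrays in the Consortium for Functional Glycomics database and kept only where the protein sequence was available. Glycan names were converted to IUPAC-condensed notation, and columns mapping to the same glycan were averaged. The binding signal is a within-array Z-score, averaged across arrays of the same protein sequence at different concentrations or buffers and across linkers. Negative Z-scores can be read as non-binding.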
# [2] = target: Fuc(a1-2)Gal(b1-3)GlcNAc(b1-3)[Gal(b1-4)[Fuc(a1-3)]GlcNAc(b1-6)]Gal(b1-4)Glc
# Summary of the method: as §1
# [3] = target: Fuc(a1-2)Gal(b1-3)[Fuc(a1-4)]GlcNAc(b1-2)Man(a1-3)[Fuc(a1-2)Gal(b1-3)[Fuc(a1-4)]GlcNAc(b1-2)Man(a1-6)]Man(b1-4)GlcNAc(b1-4)GlcNAc
# Summary of the method: as §1
# [4] = target: Fuc(a1-2)Gal(b1-4)GlcNAc
# Summary of the method: as §1
# [5] = target: Fuc(a1-2)Gal6S(b1-4)Glc
# Summary of the method: as §1
# [6] = target: Fuc(a1-2)[Gal(a1-3)]Gal
# Summary of the method: as §1
# [7] = target: Fuc(a1-2)[Gal(a1-3)]Gal(b1-4)[Fuc(a1-3)]Glc
# Summary of the method: as §1
# [8] = target: Fuc(a1-2)[GalNAc(a1-3)]Gal(b1-3)GalNAc(a1-3)[Fuc(a1-2)]Gal(b1-4)GlcNAc
# Summary of the method: as §1
# [9] = target: Fuc(a1-2)[GalNAc(a1-3)]Gal(b1-3)GalNAc(b1-3)Gal(a1-4)Gal(b1-4)Glc
# Summary of the method: as §1
# [10] = target: Fuc(a1-2)[GalNAc(a1-3)]Gal(b1-4)Glc
# Summary of the method: as §1
# [11] = target: Fuc(a1-2)[GalNAc(a1-3)]Gal(b1-4)GlcNAc(b1-2)Man(a1-3)[Fuc(a1-2)[GalNAc(a1-3)]Gal(b1-4)GlcNAc(b1-2)Man(a1-6)]Man(b1-4)GlcNAc(b1-4)GlcNAc
# Summary of the method: as §1
# [12] = target: Fuc(a1-2)[GalNAc(a1-3)]Gal(b1-4)GlcNAc(b1-3)Gal(b1-4)GlcNAc(b1-3)Gal(b1-4)GlcNAc
# Summary of the method: as §1
# [13] = target: Fuc(a1-2)[GalNAc(a1-3)]Gal(b1-4)GlcNAc(b1-3)[Fuc(a1-2)[GalNAc(a1-3)]Gal(b1-4)GlcNAc(b1-6)]GalNAc
# Summary of the method: as §1
# [14] = target: Fuc(a1-2)[GalNAc(a1-4)]Gal(b1-4)GlcNAc
# Summary of the method: as §1
# [15] = target: Fuc(a1-3)[Gal(b1-4)]GlcNAc(b1-4)Gal(b1-4)[Fuc(a1-3)]GlcNAc(b1-4)Gal(b1-4)[Fuc(a1-3)]GlcNAc
# Summary of the method: as §1
# [16] = target: Gal(a1-4)GlcNAc
# Summary of the method: as §1
# [17] = target: Gal(b1-2)Gal
# Summary of the method: as §1
# [18] = target: Gal(b1-3)GalNAc
# Summary of the method: as §1
# [19] = target: Gal(b1-3)GlcNAc(b1-2)[Gal(b1-3)GlcNAc(b1-6)]Man(a1-6)[Gal(b1-3)GlcNAc(b1-2)Man(a1-3)]Man(b1-4)GlcNAc(b1-4)GlcNAc
# Summary of the method: as §1
# [20] = target: Gal(b1-3)GlcNAc(b1-6)GalNAc
# Summary of the method: as §1
# [21] = target: Gal(b1-3)[Neu5Ac(a2-6)]GalNAc
# Summary of the method: as §1
# [22] = target: Gal(b1-4)Glc
# Summary of the method: as §1
# [23] = target: Gal(b1-4)GlcNAc(b1-2)Man(a1-3)[Gal(b1-4)GlcNAc(b1-2)Man(a1-6)]Man(b1-4)GlcNAc(b1-4)GlcNAc
# Summary of the method: as §1
# [24] = target: Gal(b1-4)GlcNAc(b1-2)Man(a1-3)[GlcNAc(b1-4)][Gal(b1-4)GlcNAc(b1-2)Man(a1-6)]Man(b1-4)GlcNAc(b1-4)GlcNAc
# Summary of the method: as §1
# [25] = target: Gal(b1-4)GlcNAc(b1-2)Man(a1-6)[GlcNAc(b1-2)Man(a1-3)]Man(b1-4)GlcNAc(b1-4)GlcNAc
# Summary of the method: as §1
# [26] = target: Gal(b1-4)GlcNAc(b1-3)[Gal(b1-4)GlcNAc(b1-6)]Gal(b1-4)GlcNAc
# Summary of the method: as §1
# [27] = target: Gal3S(b1-4)GlcNAc
# Summary of the method: as §1
# [28] = target: Gal4S(b1-4)GlcNAc
# Summary of the method: as §1
# [29] = target: GalNAc(a1-3)Gal
# Summary of the method: as §1
# [30] = target: GalNAc(a1-3)GalNAc
# Summary of the method: as §1
binder,measurement,setting,value
"HPAIIITrx (Helix pomatia), Q1KM18 (protein) MLFVTIISLGLLAIVHGQCALKTIAFSAAIDREQTFDANQVVIYDIVITNHGNAYDNSTGLFTAPVDGMYSFQLNLLTIKEKEGWLELVHNGQLKVSVYAKQDSTYDSSSNSVIIKMKEGDRVNVRAHKKSGLFGRDDELYNTFSGHFLSGL",glycan array binding signal (z-score),[1],3.03
same,glycan array binding signal (z-score),[2],-0.143
same,glycan array binding signal (z-score),[3],3.07
same,glycan array binding signal (z-score),[4],-0.3
same,glycan array binding signal (z-score),[5],-0.211
same,glycan array binding signal (z-score),[6],-0.256
same,glycan array binding signal (z-score),[7],-0.413
same,glycan array binding signal (z-score),[8],4.37
same,glycan array binding signal (z-score),[9],3.47
same,glycan array binding signal (z-score),[10],2.02
same,glycan array binding signal (z-score),[11],6.33
same,glycan array binding signal (z-score),[12],2.94
same,glycan array binding signal (z-score),[13],3.2
same,glycan array binding signal (z-score),[14],3.52
same,glycan array binding signal (z-score),[15],-0.564
same,glycan array binding signal (z-score),[16],-0.387
same,glycan array binding signal (z-score),[17],0.163
same,glycan array binding signal (z-score),[18],-0.149
same,glycan array binding signal (z-score),[19],-0.132
same,glycan array binding signal (z-score),[20],-0.368
same,glycan array binding signal (z-score),[21],-0.314
same,glycan array binding signal (z-score),[22],-0.056
same,glycan array binding signal (z-score),[23],-0.38
same,glycan array binding signal (z-score),[24],-0.402
same,glycan array binding signal (z-score),[25],-0.301
same,glycan array binding signal (z-score),[26],-0.21
same,glycan array binding signal (z-score),[27],-0.024
same,glycan array binding signal (z-score),[28],-0.358
same,glycan array binding signal (z-score),[29],2.5
same,glycan array binding signal (z-score),[30],3.35
